# Tests used:
# Assay in all cases: PBM binding z-score (relative to random genomic background probes); higher = stronger binding; sequences stand for … in GC…GCGATTGACAGCGTAGAATGAAGG
# [1] = test system: RARb homodimer (NR concentration 270 nM)
# In short: (§1)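 Random background probes are the reference for binding z-scores. These scores derive from regression-normalized fluorescence on custom Agilent 4×180K protein-binding microarrays incubated 1 h with ligand-free nuclear receptor dimers. Binding was detected with antibodies against each partner (one per run).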
# [2] = test system: RARg:RXRa (NR concentration 270 nM, RXRa partner concentration 90 nM)
# In short: as §1
# [3] = test system: RARg homodimer (NR concentration 270 nM)
# In short: as §1
# [4] = test system: RXRa DBDmut IVT, anti-RXR (DBD mutation: RXRa K156A/R161A, NR concentration 90 nM)
# In short: as §1
# [5] = test system: RXRa homodimer (NR concentration 180 nM)
# In short: as §1
# [6] = test system: THRa:RXRa (NR concentration 90 nM, RXRa partner concentration 90 nM)
# In short: as §1
# [7] = test system: THRa homodimer (NR concentration 90 nM)
# In short: as §1
# [8] = test system: VDR homodimer (NR concentration 270 nM)
# In short: as §1
Sequence,PBM binding z-score [1],PBM binding z-score [2],PBM binding z-score [3],PBM binding z-score [4],PBM binding z-score [5],PBM binding z-score [6],PBM binding z-score [7],PBM binding z-score [8]
ATTCCAAGGTGATCGTGAGGTCGTTGATACTAAC,1.59,2.23,0.975,0.914,1.4,3.55,2.95,3.2
TCTGCTAGGTCAACGAGGGTCAGCTAATCTGCTA,4.57,5.29,6.13,1.47,3.94,4.76,1.14,0.552
ATATGTAGCTTATCGGGTCATTCAGTTTGCGCAT,2.24,1.85,1.35,1.26,2.35,3.03,2.6,3.7
GTACCATGGTGAATAGGTCGTTGATGAGTAGGCG,0.603,0.323,0.274,-0.264,0.592,0.133,-0.299,0.21
TCTCGGAGGACACCAAGGTCAGAGCTTTCCAGAG,3.68,2.96,3.73,0.966,1.75,3.13,2.38,2.31
AGTCAAAGTTCATCTAGGTAACTTAAGATATGCT,3.54,5.3,5.5,4.71,4.34,3.05,0.221,5.32
TGACCAAGGTGAGCTGAGGTCGTTGATCCAACTC,1.63,1.46,1.17,-0.41,1.52,4.69,1.8,1.7
ATCTCTAGGTAAAGATACTTCAGTGAATGCAAAT,-0.416,0.491,0.669,-0.0244,0.385,0.398,0.038,0.371
CAAACTAGGTCACGATAGGTCAAAGTCGAATGAC,4.88,6.44,6.71,2.13,5.99,4.65,2.39,2.02
TCTTGAAGATCAATAGAGGTTAAGAAAGTGCGCT,1.17,0.73,0.205,0.671,1.49,2.53,-0.674,-0.178
AGAATGAGGTTATACGTAGATCAGTGAAGAAAGT,0.6,1.71,1.14,1.92,2.12,1.99,0.44,0.703
TCTCGGAGTACACGAAGGTCAGAGCTTTCCAGAG,3.09,2.44,2.29,1.01,1.77,1.58,-0.377,2.03
CCGAGGAGGTTATGGGGCATTCAGGCAACGGTGA,1.31,1.42,0.885,0.0755,1.95,1.25,0.438,0.25
CCTACTGGGCCACGAAAGCTCATTGATTCAGTGA,-0.538,-0.286,0.00415,-0.605,-0.6,-0.523,-0.958,-0.935
ATATGTAGGTTATCGGGTTATTCAGTTTGCGCAT,1.48,1.3,1.01,1.14,1.6,1.78,1.58,2.11
CCTCCTGGGCCAAAAAGGTCATTGATGCCGATAA,4.4,4.5,3.91,0.197,4.5,3.12,0.604,2.38
TCTCGGAGGACACGGAAGGTCAGAGCTCGACATC,3.98,3.49,4.48,0.816,2.31,3.45,1.37,1.01
TCATATAGGTAAATGGTAGGTGAAAGTCCGATCT,0.917,0.69,0.384,1.84,0.945,0.858,0.785,1.1
CCGACTGGGGCAAGGTTACCCTAACGCACAGCCA,1.51,0.945,1.06,-0.485,1.08,1.47,0.84,-0.188

Sequence,PBM binding z-score [1],PBM binding z-score [2],PBM binding z-score [3],PBM binding z-score [4],PBM binding z-score [5],PBM binding z-score [6],PBM binding z-score [7],PBM binding z-score [8]
TGGCCTAGGTCATTGGGCCAGTATAGTACGCATC,2.71,3.81,4.21,0.818,2.68,2.71,0.295,0.451
CGTCAAAGTTCAAGGTAACGGAACAGAAAGCAGC,3.7,5.46,6.41,4.07,4.74,2.84,1.14,2.84
ATCTCTAGGTAAAGTACAGTGAAAGATCGATAGA,0.302,0.498,0.733,0.55,0.366,0.609,0.162,0.488
ATCGAAAGGTCGAGGTGAGTTTAGAGAAAGGGAA,3.07,4.88,4.68,1.24,4.47,3.01,0.695,2.21
ATCTCTAGGTAAAGATAGTTCACTGAATGCAAAT,1.54,1.1,1.18,0.234,0.828,1.31,0.149,1.13
CGTCCACGGTCATAGGAGGTCAGTGAAGACAGAT,3.91,3.21,3.97,0.535,2.05,4.28,0.603,1.18
CCTTACGGGTCACTGACAGGTTATGGCATTTGGA,3.41,5.79,4.82,1.85,5.22,2.9,0.174,0.887
TCTAGTAGATCAGCAGGTTAAGAAAGCTGGCCAA,-0.0798,-0.00824,-0.453,0.645,0.438,0.0763,-1.15,-0.213
CCTGCTAGGTCATGGTCAGATAATCTACAGTATG,3.05,3.94,4.66,1.69,3.04,3.1,1.49,0.43
CGAACGAGGGCATGGGTTGATAGCAAATGCCGAT,1.27,1.31,1.55,1.93,1.26,1.52,0.384,1.72
CCTAGTAGGTCAGGAGGTCACACACCGGATATGA,5.24,7.25,6.37,1.03,7.18,3.91,2.34,3.13
GTTGCTAGGTCAGGTTGGTCAGCTAACGGGTACG,3.23,2.74,4.18,0.0427,1.4,2.02,1.06,0.821
GCTAGTTGGTGAGTAAAAGGTCACACACCGGTCG,4.97,4.87,4.37,0.235,5.35,3.48,1.6,1.57
CCAGACAGGTGAAAGGTAACTAAGTCTGGTACGC,0.728,1.08,0.582,-0.0522,1.99,0.784,-0.203,-0.529
ATCTCTAGTTAAAGATAGTTCAGTGAATGCAAAT,1.14,0.636,0.66,0.396,0.579,0.486,0.212,0.858
CCGTACGGGTCACGAGGTTATAGCACGACGAGCG,4.11,6.39,5.81,1.55,7.62,3.75,0.803,1.75
CCTAGCAGGCCAGGGTCACTTAAGCATTTCGCTT,2.51,2.93,2.28,0.27,3.13,2.67,0.864,1.25
TATTGTAGATCAACAGGAGGTTAAGAAAGATCGA,0.682,1,0.791,-0.715,0.924,1.23,-0.471,0.107
AAATGTAGGTTAGCTGGGGTCATTCAGACTAGGC,3.76,4.06,2.95,1.87,5.4,5.36,3.23,5.33

Sequence,PBM binding z-score [1],PBM binding z-score [2],PBM binding z-score [3],PBM binding z-score [4],PBM binding z-score [5],PBM binding z-score [6],PBM binding z-score [7],PBM binding z-score [8]
CAAACTAGGTCACCGGAAGGTCAATGTCCGCATG,5.62,8.18,7.34,2.27,5.58,4.36,2.94,3.01
ACTATTAGTTGACTTAGGACAACCGATACGACGC,0.766,0.732,1.04,0.853,0.557,2.12,1.88,0.342
GCTGCTAGGTCCACTGATGGTCAGCTAAAGCTCG,0.602,-0.251,-0.0766,0.741,-0.741,-0.256,-0.767,-0.434
GATACTGGGTCAGCTAGAGGCCAGAGTATGGAAA,2.73,5.04,3.76,-0.654,1.82,1.75,-0.395,0.0442
TCGAGTAGGTTAGGGGCTTTCAGAATGGCGTCGA,0.146,-0.192,-0.707,0.128,0.00359,-0.109,0.122,-0.301
CCTAGCAGGCCAATTTGGGTCACTCAAGGCTTGA,2.08,0.9,1.21,0.0247,0.826,3.86,0.606,-0.23
TAGCCTAGGTCCGATCGGGCCAGTATACGCTATA,-0.854,-0.722,-0.738,-0.969,-0.677,0.334,-0.898,-0.952
TTACCAAGGTGAAAGGTTGTTGATGCACGCCTTG,0.999,1.65,0.911,0.0428,2.58,2.15,0.748,0.0809
CGTCCAACGTCAATGCTAGGTCAGTGAAAGCATT,2.01,1.36,1.14,0.107,0.267,1.6,0.388,-0.0849
ACAGACAGTTGAGTGAAGGTAACTCAGCTGGACG,-0.475,0.0376,0.211,-0.165,0.132,0.662,-0.514,-0.463
TCTATTAGTTGAAGGGCAACGGACGAGTCCGTTT,1.19,0.697,0.572,1.53,0.756,0.343,0.0596,1.98
AATACAGGGTCACTACGCCAGAGTAGGTACGAAT,3.19,5.26,4.83,3.03,5.7,3.5,1.33,3.21
CCTCGGAGGACGACAGGAGGTCAGAGCTGCCAGA,2.84,2.54,2.08,-0.23,1.84,2.33,0.421,0.665
CCTACTGGGCCATCAGGTCATTGACATCAACGTT,2.72,1.97,2.1,0.333,1.81,3.22,3.14,1.41
TCTATTAGTTGATAAGGGCAACCGAAACAGCGGA,1.39,0.857,0.844,1.2,0.562,1.4,0.878,0.573
CGTCCAAGGTCAATGCTAGGTCGGTGAAAGCATT,4.24,6.11,6.15,3.31,4.83,3.79,1.98,2.04
TCTTGTAGATAAGCAGGTTAAGAAAGCTGGCCAA,-0.166,-0.153,-0.231,0.319,0.245,0.129,-0.622,-0.0851
ATCGCTAGGTAAAAGTTCAGTGAATCCCGAGGAT,2,1.37,1.46,0.265,1.64,0.795,-0.348,1.16
